Results on 40 compounds are retold here after PubChem BioAssay (NCI).

Each structure is given as a SMILES string. About 79,000 compounds went through this panel and 15% of them were active in at least one assay; those are over-represented in the sample as a whole. Values without a mark were called inactive. Active and inactive are the calls of the source. Rule as the data show it: active = growth inhibition above about 70%; inactive = the rest.

A short description of one test: NCI Yeast Anticancer Drug Screen. Data for the cln2 rad14 strain (AID 165).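 Also: 0% = growth equal to vehicle treated cultures.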 The note with it: S. cerevisiae cln2 rad14 strain, at 50.0 µM, hits give high values. In a few lines: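 Yeast carrying cln2 and rad14 alterations (cell cycle control and DNA damage repair) were exposed to compounds. Growth inhibition was measured against vehicle-treated controls.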
In the case of `O=C(O)c1cccc2c1C(=O)c1c(O)cccc1C2=O`, the growth inhibition is 25.9%.

Turning to `O=C1C(O)=C(Br)C(=O)C(O)=C1Br`, the growth inhibition was -12.1%.

Consider `Oc1ccccc1/C=N\c1nccs1`, for which the growth inhibition was 12.4%.

Take `COc1ccccc1C=Nc1ccc(O)cc1`: the growth inhibition was -26.6%.

Regarding `O=C(O)C1COCOC1c1ccccc1` (centres undefined), the growth inhibition was -14.9%.

On to `CNS(=O)(=O)c1c(C)cccc1CC(=O)c1ccccc1`, for which the growth inhibition is -12.8%.

As to `CCC1CNCCC1CC(=O)O` (centres undefined), the growth inhibition is 24.8%.

Turning to `O=C1/C(=C\c2ccccn2)c2ccccc2N1Cc1ccccc1`, the growth inhibition was 16.9%.

With `Cn1c(SCc2ccc(F)cc2)nnc1C12CC3CC(CC(C3)C1)C2`, the growth inhibition was -1.95%.

`S=C(Sc1nc2ccccc2s1)Sc1nc2ccccc2s1`: the growth inhibition was 85.5% (active).

`CN(C)C(=O)Nc1ccc2c(c1)OCO2`: the growth inhibition was -31.9%.

Take `O=C1CN(CN2CCOCC2)C(=O)CN1CN1CCOCC1`: the growth inhibition was 18.6%.

Take `NC(=O)c1cn(C2OC(CO)C(O)C2O)c2nc(N)nc(N)c2c1=O` (centres undefined): the growth inhibition is 3.9%.

For the compound `CCOc1ccc(C(C)c2cc3c(cc2OC)OCO3)cc1` (centres undefined), the growth inhibition is -1.55%.

In the case of `N/C=N/O`, the growth inhibition is 18.2%.

As for `Cc1ccc(NC(=S)Nc2cccc(C(F)(F)F)c2)cc1C`, the growth inhibition is 4.85%.

In the case of `COc1cc(-c2[nH]ncc2CCCC(=O)Nc2ccccc2[N+](=O)[O-])ccc1O`, the growth inhibition is 7.8%.

In the case of `COc1ccc(-n2cnc3[nH]ncc3c2=O)cc1`, the growth inhibition was -0.85%.

Regarding `Cc1cccc2c1CCC21OC(=O)c2c1ccc1ccccc21` (centres undefined), the growth inhibition is 17.1%.

For the compound `CC(=Nc1cccc2ccccc12)c1c(O)cc(C)oc1=O`, the growth inhibition is 20.9%.

With `CC(=O)N1CN2C(=O)CCC2c2ccccc21` (centres undefined), the growth inhibition was 9.25%.

`O=C(O)c1ccc(C(=O)c2ccc(Cl)cc2)cc1`: the growth inhibition was -6.35%.

With `C=CCNC(=S)N1c2ccccc2NC(=O)CC1C` (centres undefined), the growth inhibition is 13.4%.

Regarding `CC(=O)Oc1ccc2c(=O)c(C(C)=O)coc2c1`, the growth inhibition was 14.4%.

On to `CCOc1ccc(C2=C/C(=C/c3cccs3)C(=O)O2)cc1`, for which the growth inhibition was -25.6%.

A short description of a further test: NCI Yeast Anticancer Drug Screen. Data for the bub3 strain (AID 167). The note with it: S. cerevisiae bub3 mutant strain, at 50.0 µM, hits give high values. In a few lines: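 Yeast carrying a defined mutation is treated with each compound, and growth is compared with that of vehicle-exposed cells to give inhibition.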
Turning to `CC1CCC2C(C)C3C(CC4C5CC=C6CC(O)CCC6(C)C5CCC43C=O)N2C1` (centres undefined), the growth inhibition is 3.9%.

Regarding `CCCCCCCCCCCCCC(=O)OCCN(C)C`, the growth inhibition was -14.4%.

As for `C[N+]1(C)CCC(c2ccccc2)(c2ccccc2)C(O)C1` (centres undefined), the growth inhibition is -8.5%.

In the case of `CN(C)c1ccccc1C(=O)NNC(=S)Nc1ccccc1`, the growth inhibition was 30.4%.

As for `CCN(CC)CCNC(=O)c1ccccc1NC(=O)C(=O)Nc1ccccc1C(=O)NCCN(CC)CC`, the growth inhibition is -60.3%.

Regarding `C/C=C1/CN2CCc3c([nH]c4ccccc34)C2CC1C(Cc1c[n+]2c(c3[nH]c4ccccc4c13)CC1C(C(=O)OC)=COC(C)C1C2)C(=O)OC` (centres undefined), the growth inhibition was -22.2%.

Take `CC(C)(c1ccc([N+](=O)[O-])cc1)c1ccc(N)c([N+](=O)[O-])c1`: the growth inhibition is -9.1%.

Regarding `C1=CC(c2ccccc2)C(c2ccccc2)C(c2ccccc2)=C1` (centres undefined), the growth inhibition is -4.95%.

In the case of `O=C1OC(c2ccc([N+](=O)[O-])cc2)=N/C1=C\c1cccc([N+](=O)[O-])c1`, the growth inhibition is 22.1%.

Consider `CC1CNC(=S)SSC(=S)N1` (centres undefined), for which the growth inhibition is 14.1%.

`CC(=O)c1cc2c(cc1C(C)C)C(C)(C)C(C)CC2(C)C` (centres undefined): the growth inhibition is -41.9%.

In the case of `CO[C@H]1CC2CC1C1C3=C(NC21)C1(O)C[C@H]2CN(CC3)C1C[C@@H]2C(C)CO` (some centres undefined), the growth inhibition is 1.45%.

For `Nc1nc(N)c(N=Nc2ccc(Cl)cc2)c(=O)[nH]1`, the growth inhibition is 5.35%.

Regarding `O=C(O)/C=C\c1cc2c(cc1[N+](=O)[O-])OCO2`, the growth inhibition was 14.6%.

With `CCCOc1ccc(C(N)=S)c2ccccc12`, the growth inhibition was 20.2%.

Turning to `O=C(O)c1cccc2c1C(=O)c1c(O)cccc1C2=O`, the growth inhibition was 13.2%.

`O=C1C(O)=C(Br)C(=O)C(O)=C1Br`: the growth inhibition was 15.4%.

Consider `Oc1ccccc1/C=N\c1nccs1`, for which the growth inhibition is 23.8%.

Consider `COc1ccccc1C=Nc1ccc(O)cc1`, for which the growth inhibition was 3.5%.

Take `O=C(O)C1COCOC1c1ccccc1` (centres undefined): the growth inhibition was -4.05%.

With `CNS(=O)(=O)c1c(C)cccc1CC(=O)c1ccccc1`, the growth inhibition is 14.8%.

Take `CCC1CNCCC1CC(=O)O` (centres undefined): the growth inhibition is -1.2%.

On to `O=C1/C(=C\c2ccccn2)c2ccccc2N1Cc1ccccc1`, for which the growth inhibition was 11.2%.

Turning to `Cn1c(SCc2ccc(F)cc2)nnc1C12CC3CC(CC(C3)C1)C2`, the growth inhibition was -17.4%.
